# Assay results as given in the supplement of paper PMC7380943.
# Counter-ions that a name gives are not always drawn. ± gives the standard deviation of the averaged measurements.
# Columns and labels:
# [1] = test system: CLZ3 (HCA2 human fibroblast dual HR-NHEJ reporter); test: NHEJ repair efficiency (GFP+ cells) relative to control (log10 fold); higher = more non-homologous end joining; settings: 5 µM; doxycycline 0.5 ug/mL
# [2] = test system: CLZ3 (HCA2 human fibroblast dual HR-NHEJ reporter); test: HR repair efficiency (tdTomato+ cells) relative to control (log10 fold); higher = more homologous recombination; settings: 5 µM; doxycycline 0.5 ug/mL
# 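Throughout, for HR repair efficiency (tdTomato+ cells) relative to control: compound given one day before doxycycline, which switches on I-SceI endonuclease expression to create double-strand breaks within the integrated reporter.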
# 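Throughout, for NHEJ repair efficiency (GFP+ cells) relative to control: compound given one day ahead of doxycycline, which switches on I-SceI endonuclease to cut the chromosomally integrated reporter and create DSBs.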
SMILES,NHEJ repair efficiency (log10) [1],HR repair efficiency (log10) [2]
COc1cc(O)c(C(C)=O)cc1S(=O)(=O)O [Sodium Paeonol Sulfonate],0.0246,0.0512
CC(CC(=O)C[C@@H](C)[C@H]1CC(=O)[C@@]2(C)C3=C(C(=O)C[C@]12C)[C@@]1(C)CC[C@H](O)C(C)(C)[C@@H]1C[C@@H]3O)C(=O)O (some centres undefined) [Ganoderic Acid B],0.0835,0.0793
C[C@@]1(CO)C[C@@H](O)C[C@@]2(C)[C@@H]3CC[C@](C)([C@@H](O)CO)C=C3CC[C@H]12 [Kirenol],-0.121,0.0441
COc1ccc(-c2cc(=O)c3c(O)cc(O[C@@H]4O[C@H](CO[C@@H]5O[C@@H](C)[C@H](O)[C@@H](O)[C@H]5O)[C@@H](O)[C@H](O)[C@H]4O)cc3o2)cc1 [Linarin],-0.0758,0.00777
COc1cc([C@@H]2Oc3c(O)cc([C@H]4Oc5cc(O)cc(O)c5C(=O)[C@@H]4O)cc3[C@H]2CO)ccc1O [Silicristin],-0.0735,0.068
COc1ccc([C@@H]2OC[C@H]3[C@@H]2CO[C@@H]3c2ccc(O[C@@H]3O[C@H](CO)[C@@H](O)[C@H](O)[C@H]3O)c(OC)c2)cc1OC [Forsythin],-0.0743,-0.0814
C[C@@]12C[C@@]3(O)O[C@@H](O1)[C@]1(COC(=O)c4ccccc4)[C@@H]3C[C@]12O[C@@H]1O[C@H](COC(=O)c2ccccc2)[C@@H](O)[C@H](O)[C@H]1O [Benzoylpaeoniflorin],-0.0544,-0.0282
Oc1cc(O)c2c(c1)O[C@H](c1ccc(O)c(O)c1)[C@H](O)C2 [Epicatechin (EC)],-0.238,-0.306
Cc1cc(O)cc(O[C@@H]2O[C@H](CO)[C@@H](O)[C@H](O)[C@H]2O)c1 [Orcinol Glucoside],0.0229,-0.0841
CC(C)=CCC[C@](C)(O[C@@H]1O[C@H](CO)[C@@H](O)[C@H](O)[C@H]1O)[C@H]1CC[C@]2(C)[C@@H]1[C@H](O)C[C@@H]1[C@@]3(C)CC[C@H](O)C(C)(C)[C@@H]3[C@@H](O[C@@H]3O[C@H](CO)[C@@H](O)[C@H](O)[C@H]3O)C[C@]12C [Ginsenoside Rg1],0.099,0.0737
COc1cc2ccc(=O)oc2c(O)c1O [Fraxetin],0.113,0.272
O=C(O)[C@H]1O[C@@H](Oc2cc3oc(-c4ccc(O)cc4)cc(=O)c3c(O)c2O)[C@H](O)[C@@H](O)[C@@H]1O [Scutellarin],-0.122,0.0441
OCC1=C[C@@H](O)[C@]2(O[C@@H]3O[C@H](CO)[C@@H](O)[C@H](O)[C@H]3O[C@@H]3O[C@H](CO)[C@@H](O)[C@H](O)[C@H]3O)C=CO[C@@H](O[C@@H]3O[C@H](CO)[C@@H](O)[C@H](O)[C@H]3O)[C@H]12 [Rehmannioside D],-0.165,-0.0162
C=C1[C@H]2CC[C@]3([C@@H]1O)[C@H]1C[C@@H]4C5(C)CCCC4([C@@H]1N(CC)C5)[C@@H]3[C@H]2O [Denudatine],-0.089,0.0616
CC1(C)O[C@H]2CC(=O)OC[C@]23[C@H]2CC[C@@]4(C)[C@H](c5ccoc5)OC(=O)[C@H]5O[C@]54[C@]2(C)C(=O)C[C@@H]13 [Limonin],0.0392,-0.00925
COc1ccc(-c2oc3c(CC=C(C)C)c(O[C@@H]4O[C@H](CO)[C@@H](O)[C@H](O)[C@H]4O)cc(O)c3c(=O)c2O[C@@H]2O[C@@H](C)[C@H](O)[C@@H](O)[C@H]2O[C@@H]2O[C@@H](C)[C@H](O)[C@@H](O)[C@H]2O)cc1 [Epimedin C],-0.0776,-0.0883
CN1Cc2c(ccc3c2OCO3)[C@@]2(C)[C@@H](O)Cc3cc4c(cc3[C@@H]12)OCO4 [Corynoline],-0.128,-0.201
C=C1CCC[C@]2(C)C[C@]3(O)OC(=O)C(C)=C3C[C@@H]12 [Atractylenolide Iii],0.00444,0.0542
C=C[C@@H]1[C@@H](O[C@@H]2O[C@H](CO)[C@@H](O)[C@H](O)[C@H]2O)OC=C(C(=O)OC)[C@@H]1CCOC(=O)c1cc(O)c(O)c(O)c1 [Cornuside I],-0.0558,0.0608
C/C=C(/C)C(=O)O[C@@H]1[C@H](OC(C)=O)c2c(ccc3ccc(=O)oc23)OC1(C)C [Praeruptorin A],-0.00436,-0.0186
C[C@H]1[C@H](C)CC[C@]2(C(=O)O[C@@H]3O[C@H](CO[C@@H]4O[C@H](CO)[C@@H](O[C@@H]5O[C@@H](C)[C@H](O)[C@@H](O)[C@H]5O)[C@H](O)[C@H]4O)[C@@H](O)[C@H](O)[C@H]3O)CC[C@]3(C)C(=CC[C@@H]4[C@@]5(C)C[C@@H](O)[C@H](O)[C@@](C)(CO)[C@@H]5[C@H](O)C[C@]43C)[C@H]12 [Madecassoside],0.0946,0.19
O=C(/C=C/c1ccc(O)c(O)c1)O[C@@H]1[C@H](O)C[C@@](O)(C(=O)O)C[C@H]1OC(=O)/C=C/c1ccc(O)c(O)c1 [Isochlorogenic acid B],0.142,0.105
Cc1cc(O)c2c(c1)C(=O)c1cc(O)cc(O)c1C2=O [Emodin],-0.0237,0.049
COC(=O)[C@@]1(C)CC[C@]2(C(=O)O)CC[C@]3(C)C(=CC[C@@H]4[C@@]5(C)C[C@H](O)[C@H](O)[C@@](C)(CO)[C@@H]5CC[C@]43C)[C@@H]2C1 [Phytolaccagenin],0.0274,0.0241

SMILES,NHEJ repair efficiency (log10) [1],HR repair efficiency (log10) [2]
C/C=C(/C)C(=O)OC(C)(C)[C@@H]1Cc2c(ccc3ccc(=O)oc23)O1 [Columbianadin],-0.0553,-0.0376
Oc1cc(O)c2c(c1)O[C@H](c1cc(O)c(O)c(O)c1)[C@H](O)C2 [(-)Epigallocatechin],-0.0905,-0.0527
COc1ccc(-c2coc3cc(O)ccc3c2=O)cc1 [Formononetin],-0.06,0.128
COc1ccc(C[C@H]2COC(=O)[C@@H]2Cc2ccc(O[C@@H]3O[C@H](CO)[C@@H](O)[C@H](O)[C@H]3O)c(OC)c2)cc1OC [Arctiin],-0.18724 ± 8.6e-05,-0.203 ± 0.1
COc1cc(O)cc(O)c1C(=O)/C=C/c1ccccc1 [Cardamonin],0.233,-0.195
O=c1oc2c(O)c(O)cc3c(=O)oc4c(O)c(O)cc1c4c23 [Ellagic Acid],-0.0512,-0.174
O=C1C=C2C=C[C@@H](O)[C@H](O)[C@H]2O1 [Griffonilide],0.0786,0.00766
C[C@@H]1CC[C@@]2(NC1)O[C@H]1C[C@H]3[C@@H]4CC=C5C[C@@H](O[C@@H]6O[C@H](CO)[C@H](O)[C@H](O[C@@H]7O[C@H](CO)[C@@H](O)[C@H](O)[C@H]7O)[C@H]6O[C@@H]6O[C@@H](C)[C@H](O)[C@@H](O)[C@H]6O)CC[C@]5(C)[C@H]4CC[C@]3(C)[C@H]1[C@@H]2C [Solasonine],-0.000957,0.0163
C[N+]1(C)CCCC1C(=O)O (centres undefined) [Stachydrine Hydrochloride],-0.0485,0.12
C[C@H]1[C@H](C)CC[C@]2(C(=O)O[C@@H]3O[C@H](CO[C@@H]4O[C@H](CO)[C@@H](O[C@@H]5O[C@H](C)[C@H](O)[C@@H](O)[C@H]5O)[C@H](O)[C@H]4O)[C@@H](O)[C@H](O)[C@H]3O)CC[C@]3(C)C(=CC[C@@H]4[C@@]5(C)C[C@@H](O)[C@H](O)[C@@](C)(CO)[C@@H]5CC[C@]43C)[C@H]12 [Asiaticoside],-0.0035,-0.0111
COc1c(O[C@@H]2O[C@H](C(=O)O)[C@@H](O)[C@H](O)[C@H]2O)cc(O)c2c(=O)cc(-c3ccccc3)oc12 [Wogonoside],-0.0783,-0.00302
COc1cc(C[C@H](C)[C@H](C)Cc2ccc3c(c2)OCO3)ccc1O [Anwuligan],0.0149,0.0747
C[C@@H]1CC[C@@]2(OC1)O[C@H]1C[C@H]3[C@@H]4CC=C5C[C@@H](O)C[C@@H](O[C@@H]6O[C@H](C)[C@H](O)[C@H](O[C@@H]7OC[C@@H](O)[C@H](O)[C@H]7O)[C@H]6O[C@@H]6O[C@@H](C)[C@H](O)[C@@H](O)[C@H]6O)[C@]5(C)[C@H]4CC[C@]3(C)[C@H]1[C@@H]2C [Ophiopogonin D],-0.0762,-0.0693
"O=C(O)c1ccc(O)c(O)c1 [3,4-Dihydroxybenzoic acid]",0.00743,-0.033
O=C(O)/C=C/c1ccc(O)cc1 [P-Coumaric Acid],0.1,0.212
COC(=O)c1ccccc1O[C@@H]1O[C@H](CO[C@@H]2OC[C@@H](O)[C@H](O)[C@H]2O)[C@@H](O)[C@H](O)[C@H]1O [Gaultherin],-0.0565,-0.122
O=C(/C=C/c1ccc(O)c(O)c1)O[C@H](C(=O)O)[C@H](OC(=O)/C=C/c1ccc(O)c(O)c1)C(=O)O [Chicoric Acid],0.0111,0.107
CC1(C)[C@@H](O)CC[C@]2(C)[C@H]3C(=O)C=C4[C@@H]5C[C@@](C)(C(=O)O)CC[C@]5(C)CC[C@@]4(C)[C@]3(C)CC[C@@H]12 [Glycyrrhetinic Acid],0.0065,0.158
OC[C@H]1O[C@@H](O[C@@H]2OC=C[C@H]3[C@H](O)[C@@H]4O[C@]4(CO)[C@@H]23)[C@H](O)[C@@H](O)[C@@H]1O [Catalpol],0.0212,0.00259
C[C@@]12C[C@H](c3ccoc3)O[C@@]13C[C@H](OC3=O)[C@H]1[C@H]2C[C@@H]2C[C@H]1C(=O)O2 [Diosbulbin B],-0.0688,0.0545
CCCCCCCCCCCCCCCCCC(=O)OC [Methyl Stearate],-0.0143,-0.0898
O=C(O)CC(O)(CC(=O)O)C(=O)O [Citric Acid],-0.0431,-0.109
O=c1c(O)c(-c2ccc(O)c(O)c2)oc2cc(O)ccc12 [Fisetin],-0.223,-0.0214
